According to PubChem BioAssay AID1066 (SRMLSC, 2008):
The campaign covered roughly 190,000 compounds. About 790 (0.42%) were called active. For the sample, actives were picked, then their nearest neighbours and some compounds at random. Values without a mark were called inactive.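 How the source made its calls: active means inhibition above a set limit, the median over all tested compounds plus 3 SD (cut at about 9.5% in these data); inconclusive means no clear call, values can overlap the other calls; inactive means the rest.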

The molecules below were run on HMG-CoA reductase (Enterococcus faecalis, mvaE) (assay: inhibitors of E. faecalis class II HMGR, primary screen, biochemical, Enterococcus faecalis (AID 1066;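 further: enzyme runs in reverse so mevalonate oxidation gives rising NADPH absorbance; 0% = complete reaction with DMSO and 100% = background rate lacking mevalonate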)). Conditions: purified E. faecalis HMGR, NADPH absorbance 340 nm kinetic; at 10 µM; hits give high values.

Structure (SMILES)	inhibition
O=C(COC(=O)c1ccc(Cl)nc1)NCc1cccs1	-2.01%
CCOC(=O)N1CCN(CC(=O)Nc2ccc(F)cc2)CC1	-2.98%
CCOC(=O)C1CCCN(C(=O)c2cccc(S(=O)(=O)N3CCOCC3)c2)C1 (configuration not stated)	2.45%
C=CCn1c(=NC(=O)c2cccs2)sc2cc(NC(C)=O)ccc21	-0.47%
CC1=NN(C(=O)c2ccc(Br)cc2)C(O)(c2ccccc2)C1 (configuration not stated)	3.11%
COc1ccc(NC(=O)N2CCCC(c3nc(-c4ccc(F)cc4)no3)C2)cc1 (configuration not stated)	1.89%
O=C(COC(=O)c1cc(=O)[nH]c2ccccc12)Nc1nc(-c2cccc(Br)c2)cs1	-0.22%
O=C(O)C1CCCN1S(=O)(=O)c1ccc2c(c1)CCC2 (configuration not stated)	0.94%
CN(Cc1ccccn1)Cc1nc(-c2ccc(Cl)cc2)no1	-4.55%
O=C1CCN(C(=S)NCCc2ccccc2)CC1	4.83%
Cc1ccc(S(=O)(=O)N2CCOCC2)cc1C(=O)NCc1ccc(F)cc1	-7.95%
O=C(CCc1ccccc1)Nc1ccc(NC(=O)C2CCCCC2)nc1	-5.74%
CCC(C)(C)NC(=O)CN(Cc1cccs1)C(=O)CNS(=O)(=O)c1ccc(F)cc1	-1.17%
CCOc1ccc(-c2ccc(SCC(=O)N3CCOCC3)nn2)cc1	-2.28%
CN(C)/C=C(/C(=O)c1ccc(Cl)cc1)S(=O)(=O)c1ccccc1	-1.53%
O=C(CCn1c(=S)[nH]c2ccccc2c1=O)NCCCN1CCCC1=O	-5.44%
CCOc1ccc(C(c2c(C)[nH][nH]c2=O)c2c(C)[nH][nH]c2=O)cc1OCC	-2.78%
Cc1ccc(NC(=O)CN2CCC(C(N)=O)CC2)cc1[N+](=O)[O-]	-7.59%
CCCn1c(=S)[nH]c2ccc(C(F)(F)F)cc21	-3.38%
CCOC(=O)CNC(=O)CN1C(=O)CCSc2ccccc21	0.21%
CCOC(=O)C1CCN(S(=O)(=O)c2cc(F)ccc2OC)CC1	-2.34%
COc1ccc(F)cc1C(=O)C1CCCN(C(=O)CCc2ccccn2)C1 (configuration not stated)	-4.06%
CN(C)S(=O)(=O)c1ccc(NC(=O)N2CCOCC2)cc1	15.2% (active)
C/C(=N\NS(=O)(=O)c1ccc(Cl)cc1)c1ccc(NC(=O)c2ccco2)cc1	2.58%
Oc1cccc2ccc(/C=C/c3ccc(Br)s3)nc12	0.35%
CC(C)(C)c1csc(NC2=NS(=O)(=O)c3ccccc32)n1	-4.26%
N#CC(=C1SC=CS1)c1nc(-c2ccccc2)cs1	-4.9%
